Experimental data from the supplement of paper PMC11417369.
In all, about 25,000 sequences were measured (“ln(normalized median fluorescence intensity)”: median about 9.7, highest 2% from about 11 on). For the sample, the highest values were picked, then their nearest neighbours and some sequences at random.

These sequences were tested on PfAP2-HC AP2 domain (GST-tagged) (assay: gcPBM binding intensity (ln(normalized median fluorescence intensity)); higher = stronger DNA binding).
How it was run: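 An Agilent 4 × 180k array of primer-extended double-stranded 36-bp intergenic genomic probes, with negative controls, was incubated for 1 h with GST-tagged P. falciparum DNA-binding domains expressed in E. coli. Alexa488 anti-GST antibody detected bound protein, scanned at 488 nm. Binding intensity is the highest Masliner-normalised natural-log median intensity across replicate spots of either probe orientation.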

Sequence	gcPBM binding intensity (ln)
AAAAAAAACACGCGCACACACACACCCACCCACCGA [CACACA_site2206]	11.5
TATTTATTAAAACACACACACACACCCACAAAATAA [CACACA_site241]	10.5
ACTAAAAAAATAAACACACAGATTTATATAATATAT [CACACA_site4884]	9.83
AAAATCTATATTAACACACACACAAAAAAAAAAAAA [CACACA_site6738]	10.6
TATATATATAAATACACACACACACCCCAAAGCGTA [CACACA_site4211]	10.6
AAAAAATACAGACACACACACACACGCATATAAATA [CACACA_site7644]	10.8
TAAACAGACATATAAACACACATACATACATACATA [CACACA_site7215]	10.2
AAATATTTATAGGTTTGTACTTATAAATAAAAAAAA [XGTACX_site7360]	9.5
TTCCCATGTAATATTAAACACACACCCATATAACAC [CACACA_site7905]	10.5
AAAAAGAAAAAACTTACACACATATATACACCCATG [CACACA_site8079]	11.3
ATGAATTTTTCTCTACAAAAGGATATAATAAAAATA [XGTACX_negctrl_site461]	9.37
AACAGACAAAGACACACACACATACATACATACATA [CACACA_site6351]	10.4
TGGTAATACCCATACACACACACATACCCATATATA [CACACA_site5509]	10.3
AAGAAAATAAAAAATAAGCATAATATGATATGATAT [TGCATGCA_negctrl_site196]	10.1
AAAAACCATGGGCACACACACATAATATATAATATA [CACACA_site1425]	10.4
CTATAATAATAAAGTGAACACACACCGATAATATAT [CACACA_site9377]	10.1
GTTACACCAACAAACACACACACACCCACCCACAAA [CACACA_site2427]	10.6
TATACATACACATACACACATACACCCATACACATA [CACACA_site1746]	10.6
TATTTTTTGAAAAGTTCACACATCCAACTCGAGTTG [CACACA_site4412]	9.62
AACCACAGACATATAACACACATATACAATATATAT [CACACA_site5142]	10.4
AATAAATTGAAACACACACACACATATATATATATA [CACACA_site848]	11.2
CACAGATAAATTAACACACACACACCCATATATATA [CACACA_site3960]	10.5
ATAATATAACAATACGCACACGTATACAAAAAAAAA [CACACA_site5703]	9.99
TCAAAGCACCCATACACACACATATATATATATATA [CACACA_site4317]	10.5

Sequence	gcPBM binding intensity (ln)
ATAAATATTGGGTGCACACACATAATATATATATAT [CACACA_site2272]	10.2
AATACATACAGACACACACACACATATAAATAAATA [CACACA_site7642]	11.6
AATTTCTACTATTGTATGCACTTTCATACATACATA [GTGCAC_site9924]	9.92
AAGAAATATTTATACACACACACAAACATATAAATA [CACACA_site6981]	11.1
AAAAAAAAAAGACACACACACATATTTATTTATATA [CACACA_site6484]	10.4
TATAAATTAAAATCAGTGCATATTTTGAAAAACCTC	9.66
CACACGCACGAACACACACACACACGCATATAAATA [CACACA_site6302]	10.9
CATACCTATAGACACACACACACACGCACGCACAAA [CACACA_site6374]	10.4
TATATAATATATATGACACACATATTTATATAAATA [CACACA_site4054]	9.57
GAAATATTTAGACACACACACAAACATATAAATATA [CACACA_site6980]	11.1
ATATATATATATATGTGTACTAATAAGGTTAAATAA [XGTACX_site1535]	9.85
AAAAAAAAAAAAAAAACACACATATATATATATATA [CACACA_site2436]	10.4
TAATATATTTATAAGTGTACACATTATATAAATCCC [XGTACX_site8875]	9.64
ATGGGACAGATATATACACACATATAAATATAAATA [CACACA_site6684]	10
GACATATTCCCCCCCACACACACACCCACATACATA [CACACA_site2302]	11.1
CACAAACAAAGACACACACACACACGCACAAAAATG [CACACA_site7193]	10.7
TAAAGTATTACAACCACACACACACCCATATATTAT [CACACA_site4159]	11.1
TGTATCCATATTTGTTCACACACACCCATATTTATA [CACACA_site9190]	10.4
ACATAAATATATGACACACACACATATTATATATAT [CACACA_site3065]	11.1
CATACATAGAAACACACACACACACCCACCCACAAA [CACACA_site494]	10.6
TTTTATTTCAATCCACAAGGGATAAAATAAAGTTTT [CACACA_negctrl_site699]	9.3
AATATAAAAATGCACACACACAAAAAAAAAAAAAAA [CACACA_site6546]	10.9
ACCGTGGGAAGACACACACACACACCCACATATATA [CACACA_site333]	11
AAAAAAAAAAAACACACACACACATACAAAATATAT [CACACA_site1448]	11.3

Sequence	gcPBM binding intensity (ln)
ATAAATATAACATATTGTACCCTTAAAAAGGAACAA [XGTACX_site352]	9.5
TACATATTACTATTCAGTACATATTTTTTTTTCATT [XGTACX_site7468]	9.81
AACACCCATGGACACACACACATATATATATATATA [CACACA_site5809]	10.4
GGTGATAATAAGCATACACACACACCCAAAAAAAAA [CACACA_site8137]	10.2
ATAAATAAAAACACAAAACAAAACAAAACAAAACAA [CACACA_negctrl_site1257]	9.61
AAAGAAAGAAAACACACACACATATATATATATCAA [CACACA_site3743]	10.9
CGCGCACCCAGACACACACACACACCCATATATATA [CACACA_site2203]	10.6
GTATAATAGAAACACACACACACACCCAAAAAAAAA [CACACA_site2010]	10.7
GAAGTATTATTAAAGCTGCACTTTTCTAAAATAAAC [GTGCAC_site9429]	9.5
ATATATATTATCATTGTGCACTTATTTATATACCTT	10
ATGTGTTTCTTCAATTGTACTAAAAGGTATATATTG [XGTACX_site4608]	9.63
AATAAGCATAGACACACACACAAAAAAAAAAAAAAA [CACACA_site6476]	10.1
TAAATACAGACATATACACACATATATATATATATA [CACACA_site4382]	9.75
TTAAAATATACATAAACACACACAAAACGTTTAAGA [CACACA_site8267]	10.4
TATAAAAGGAAACACACACACATATATATATATATA [CACACA_site939]	10.5
AAAAAAACAGAAAACACACAAATTATCTTATAATTA [CACACA_site6282]	9.8
AATTTAACCACTAAAAGTACACACATATATACATAT [XGTACX_site8352]	10.1
ACTGTACTATAAAATACACACATATAAATATAAATA [CACACA_site3009]	9.99
ACATTCACAAAATTTTGTACACATATATATATATAT [XGTACX_site3518]	9.96
GGATATAACAAACACACACACACATATATATATATT [CACACA_site4141]	11.2
AATGTTTAATATAACGCATGCCTTAATATAGAATGC [TGCATGCA_site463]	9.59
GTATTTTTAAATGACACACACATATATATATATATA [CACACA_site1662]	10.1
CAATATAAAAAACACACACACAAACATATATTTATA [CACACA_site3703]	10.5
CATATAATATTTGAAACTATATATAAATATAAGGTA [TGCATGCA_negctrl_site19]	9.52

Sequence	gcPBM binding intensity (ln)
AAAAATTATGGACACACACACATATATATATATATT [CACACA_site4717]	10.3
TTTTTTTATATTTTTAGTACACATTGGTATATATAT [XGTACX_site4114]	9.78
ATTAAATAAAATCATGCACACAATATATATTTTAAG [CACACA_site2495]	9.71
ATAAATATGGAGCACACACACATAAACATACATATA [CACACA_site421]	11.1
CGTGGGAGCGGACACACACACACACCCATATATATA [CACACA_site4340]	10.4
TGTTTTTAAAAAAAAAAAAAATCACACCGGCAGGTA [CACACA_negctrl_site1437]	9.49
TATAATAATCCACAAGCACACACACCCACATATATA [CACACA_site8343]	11.3
TATATTATTTATTAGACACACATTATTAATATATTT [CACACA_site1078]	9.79
ACGATATTTTTGGTGACACACATATATATATATATA [CACACA_site126]	9.8
AAAAGAAAATAAGAAACACACAAAAATATATAAAAA [CACACA_site3697]	9.99
AAAATATATATTAACACACACACAAAAAAAAAAAAA [CACACA_site1325]	11.2
TTTCGTCATTTTGTTTTTAATTCTACAATTTAGTTA [XGTACX_negctrl_site286]	9.66
ATATGTTACAGACACACACACACATAAAAAAACAAA [CACACA_site3248]	11.1
ATAAAGAAACATATATGTACTTATATATATATATAT [XGTACX_site5625]	9.69
TTTCAAAAAAATAATGTGCACATTAGAAAATAAATA [GTGCAC_site9416]	9.78
CAAATACAGAAACACACACACATATACATATATATA [CACACA_site3498]	10.4
AAATAATATATTCCTTGTACTTATTTCAATGAATTC [XGTACX_site7719]	9.64
TATACGCAGAAACACACACACAAAAAAAAAAAAAAA [CACACA_site427]	10.5
TATAATTATATAAATTGTACATAAAAAGTTTTTACT [XGTACX_site3621]	9.45
TATCATTGTTCATGCTTGCACTTTTGTTACTGTTCC [GTGCAC_site9425]	9.87
AAAACAAATGCTTAAAGTACTTATTATTTTTCTTTT [XGTACX_site6324]	9.57
